Measurements from PubChem BioAssay (EPA / NIEHS).
“And” between values parts separate entries of the source, which are not always exact repeats. Identical values can stand only once. The source made the active and inactive calls. How the source made its calls: active means hit-call score of the fitted dose curve at least 0.9, where 1 is the maximum; inactive means score below 0.9.

The compounds below were run on Interleukin-8 (IL8), CXCL8 (gene 3576) (assay: BSK_hDFCGF_IL8: BioMAP Diversity Plus: hDFCGF Assay for Interleukin-8 (IL8) Biomarker Activity (AID 2283058)). Conditions: primary human foreskin fibroblasts; actives raise or lower the signal.
Protocol: BSK_hDFCGF is a cell-based, multiplexed-readout assay that uses foreskin fibroblast, a human skin primary cell, with measurements taken at 24 hours after chemical dosing in a 96-well plate.BSK_hDFCGF_IL8 is an assay component measured in the BSK_hDFCGF assay. It measures IL-8 antibody related to regulation of gene expression using ELISA technology.Data from the assay component BSK_hDFCGF_IL8 was analyzed into 1 assay endpoint. This assay endpoint, BSK_hDFCGF_IL8, was analyzed with bidirectional fitting relative to DMSO as the negative control and baseline of activity. Using a type of binding reporter, gain or loss-of-signal activity can be used to understand changes in the signaling as they relate to the gene CXCL8. Furthermore, this assay endpoint can be referred to as a primary readout, because this assay has produced multiple assay endpoints where this one serves a signaling function. To generalize the intended target to other relatable targets, this assay endpoint is annotated to the cytokine intended target family, where the subfamily is interleukins.
The levels of cell surface (or secreted, indicated by the prefix "s") biomarker endpoints were measured by ELISA. Overt cytotoxicity to cells in confluent adherent cultures (all systems other than the BT system) was assessed by measuring total protein levels using sulforhodamine B (SRB) staining in parallel cultures at the time of biomarker measurements, indicated as SRB endpoints. For proliferation assays for adherent cell types, individual cell types are cultured at sub-confluence and relative cell numbers quantified by SRB staining at time points optimized for each system (48 h: 3C and CASM3C systems; 72 h: BT and HDF3CGF systems; 96 h: SAg system). SRB was performed by staining cells with 0.1% SRB after fixation with 10% TCA and reading wells at 560 nm.Viability and proliferation of PBMC (T cells) was quantified by Alamar Blue reduction for the SAg and BT systems. For PBMC viability (referred to as PBMC Cytotoxicity within the assay endpoint names), cells were plated (75,000/well in a 96-well plate) and then chemical samples added for 1 h before addition of activators, SEB and TSST-1 (20 ng/mL final concentration each). Cells were incubated for 90 h. Then, Alamar Blue (20 uL/well) (Invitrogen, Cat DAL1100) was added for 6 h, and the plates were read with a fluorescence microplate reader at 546/580 nm (excitation/emission). For PBMC proliferation, cells were plated and activated as above but incubated for only 16 h prior to addition of Alamar Blue. Plates were read after 6 h.

Row | SMILES | outcome | AC50
1 | O=C(O)C(F)(F)C(F)(F)OC(F)(F)F | inactive | 
2 | O=C(Cl)C(F)(F)C(F)(F)C(F)(F)C(F)(F)C(F)(F)C(F)(F)C(F)(F)C(F)(F)F | inactive | 
3 | CCCCCCC(C)OC(=O)CCCCC(=O)OC(C)CCCCCC (stereo not given) | inactive | 
4 | CCCCNc1ccccc1 | inactive | 
5 | C=CC(=O)OCC(F)(F)C(F)(F)C(F)(F)C(F)(F)C(F)(F)C(F)(F)C(F)(F)F | inactive | 
6 | N=C(N)C(F)(F)C(F)(F)C(F)(F)C(F)(F)C(F)(F)C(F)(F)C(F)(F)F | inactive | 
7 | OCC(F)(F)C(F)(F)C(F)(F)C(F)(F)C(F)(F)C(F)(F)F | inactive | 
8 | C=CC(=O)OCC(F)(F)C(F)(F)C(F)(F)C(F)(F)COC(=O)C=C |  | 11.5 µM (active) and 14.4 µM (active)
9 | FC(F)(F)C(F)(F)C(F)(F)C(F)(F)C(F)(F)C(F)(F)C(F)(F)Br | inactive | 
10 | CCCCCCOC(=O)c1ccccc1O |  | 36.9 µM (active) and 42.9 µM (active)
11 | Oc1ccc(Nc2ccccc2)cc1 | inactive | 
12 | CCCCCCCOC(=O)c1ccccc1C(=O)OCCCCCCC | inactive | 
13 | O=C(O)C(F)(F)C(F)(F)F | inactive | 
14 | O=C(O)C(F)(F)C(F)(F)C(F)(F)C(F)(F)C(F)(F)C(F)(F)C(F)(F)C(F)(F)C(F)(F)C(F)(F)C(F)(F)C(F)(F)C(F)(F)F | inactive | 
15 | FC(F)(F)C(F)(F)C(F)(F)N(C(F)(F)C(F)(F)C(F)(F)F)C(F)(F)C(F)(F)C(F)(F)F | inactive | 
16 | FC(F)(F)C(F)(F)C(F)(F)C(F)(F)C(F)(F)CCI | inactive | 
17 | OCCCC(F)(F)C(F)(F)C(F)(F)F | inactive | 
18 | O=P(O)(O)OCCC(F)(F)C(F)(F)C(F)(F)C(F)(F)C(F)(F)C(F)(F)F | inactive | 
19 | CCCCCCCCC(F)(F)C(F)(F)C(F)(F)C(F)(F)C(F)(F)C(F)(F)F | inactive | 
20 | O=S(=O)(O)C(F)(F)C(F)(F)C(F)(F)C(F)(F)C(F)(F)C(F)(F)C(F)(F)F | inactive | 

Row | SMILES | outcome | AC50
21 | CS(C)(=O)=O | inactive | 
22 | FC(F)(I)C(F)(F)C(F)(F)C(F)(F)I |  | 53.7 µM (active) and 54.7 µM (active) and 56.5 µM (active)
23 | O=C(CC(=O)C(F)(F)C(F)(F)F)C(F)(F)F | inactive | 
24 | OCC(F)(F)C(F)(F)C(F)(F)C(F)F | inactive | 
25 | O=C(O)C(F)(F)C(F)(F)C(F)F | inactive | 
26 | FC(F)(F)C(F)(F)C(F)(F)CI | inactive | 
27 | O=S(=O)(OCC(F)F)C(F)(F)F | inactive | 
28 | CCO[Si](CCC(F)(F)C(F)(F)C(F)(F)C(F)(F)C(F)(F)C(F)(F)F)(OCC)OCC | inactive | 
29 | O=C(O)C(F)(F)C(F)(F)C(F)(F)F | inactive | 
30 | C=C(C)C(=O)OCC(F)(F)C(F)(F)C(F)(F)F | inactive | 
31 | O=C(O)C(F)(F)C(F)(F)C(F)(F)C(F)(F)C(F)(F)C(F)(F)C(F)(F)C(F)(F)Cl | inactive | 
32 | C=C(C)C(=O)OCCC(F)(F)C(F)(F)C(F)(F)C(F)(F)C(F)(C(F)(F)F)C(F)(F)F | inactive | 
33 | CC(CCl)OP(=O)(OC(C)CCl)OC(C)CCl (stereo not given) | inactive | 
34 | FC(F)(F)C(F)(F)C(F)(F)C(F)(F)C(F)(F)C(F)(F)C(F)(F)C(F)(F)CCS | inactive | 
35 | O=S(=O)(OCCOC(F)(F)F)C(F)(F)F | inactive | 
36 | CCN(CC)c1ccc2c(C)cc(=O)oc2c1 | inactive | 
37 | OCC(F)(F)C(F)(F)C(F)(F)C(F)(F)C(F)(F)C(F)F | inactive | 
38 | FC1CC(F)(F)C(F)(F)C1(F)F (stereo not given) | inactive | 
39 | CO[Si](OC)(c1ccccc1)c1ccccc1 | inactive | 
40 | O[Si](c1ccccc1)(c1ccccc1)c1ccccc1 | inactive | 
